Bioassay records: PubChem, National Center for Advancing Translational Sciences (NCATS)
LASV entry inh: blocks Lassa virus binding to or entry into cells | Lassa virus pseudotype entry inhibition, cell reporter | Potency, µM (top dose mostly 37.9 µM), for inactives: at the highest dose activity change, negative = inhibition, actives largely listed as inhibitors | 300,000 compounds, 1.2% hits | AID 540256; calls by dose curve; tested in HEK293 cells; further: potency means the concentration at half of the fitted maximal effect; nearly all actives have a fitted effect of over 50% in size
HCV inhibitor: HCV inhibition. 340,000 compounds, 3.4% hits. Huh7.5.1 HCVcc-Cre infection, luciferase reporter, 44 h. Potency, µM (top dose mostly 41.8 µM), for the others: at the highest dose activity change, negative = inhibition, usual class: inhibitors; further: potency means the concentration at half of the fitted maximal effect
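Reporter virus HCVcc-Cre (~0.5 moi) infects cells exposed to compound; seeding density 1,000 cells/well with 4 h settling beforehand. Luminescence, 15 sec read, taken 44 h post-infection following a 15 min RT substrate incubation.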
Pf growth 48h: P. falciparum growth inhibition at 48 hours (one generation); 310,000 compounds, 5.9% hits; AID 504832; Potency, µM (titrated, usually from 28.7 µM), inactives show at the top dose activity change, negative = inhibition, most hits filed as inhibitors; P. falciparum luciferase growth in erythrocytes, 48 h; further: potency means the concentration at half of the fitted maximal effect
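Read-out is firefly luciferase luminescence from an integrated reporter in P. falciparum, so falling signal marks reduced parasite growth. Infected erythrocytes were at 2% hematocrit and 0.1% parasitemia (final) in Albumax-supplemented RPMI 1640.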
HCMV inh: inhibitors of human cytomegalovirus; HFF cells, HCMV-luciferase reporter, 72 h; hits give low values; activity change, negative = inhibition, % at 57.5 µM; 410,000 compounds, 4.5% hits; in the data active means activity change below about -60%; inconclusive means no clear call, values can overlap the other calls; inactive means above about -39%
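Compounds were evaluated in HFFs infected with an HCMV luciferase reporter virus (MOI 1 PFU/cell). Luciferase in lysates collected 72 h post infection served as the replication measure.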
MARV entry inh: Marburg virus entry inhibition | Potency, µM (doses to about 37.8 µM), without a hit: at the highest dose activity change, negative = inhibition, actives largely listed as inhibitors | AID 540276 | Marburg virus pseudotyped entry inhibition, cell reporter | 300,000 compounds, 1.8% hits; calls by dose curve; tested in HEK293 cells; further: potency means the concentration at half of the fitted maximal effect
Pf growth 96h: P. falciparum growth inhibition at 96 hour, primary screen for plastid delayed-death inhibitors. 320,000 compounds, 6.9% hits. AID 504834. Potency, µM (doses to about 28.7 µM), for the others: at the top dose activity change, negative = inhibition, most hits filed as inhibitors. P. falciparum luciferase reporter growth, 96 h; further: potency means the concentration at half of the fitted maximal effect
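96 h incubation, 37 C, 5% CO2, of luciferase-reporter P. falciparum-infected RBCs (2% hematocrit, 0.05% parasitemia final) with test compounds; endpoint luminescence.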
Numbers without * were called inactive; ? = inconclusive; / = no result shown; [ ] = remark or other dose. Sampled rows, rich in hits. Any-hit rate of the full collection: about 14%. Unless noted, the call rests on the fitted dose curve; in most records, active means well fitted inhibition curve with a large enough effect; inconclusive means small, poorly fitted or top-dose-only effect, or another doubt; inactive means no such curve, though single readings can be large or run the other way. On the % scale 0 is the no-effect control and ±100 the full control effect.

SMILES	LASV entry inh	HCV inhibitor	Pf growth 48h	HCMV inh	MARV entry inh	Pf growth 96h
CCN1C(=O)c2ccccc2S(=O)(=O)c2ccc(C(=O)NCc3ccc(C)cc3)cc21	-14%[46.1 µM]	/	/	5	-1%[46.1 µM]	/
COc1ccc(O[C@H]2C=C[C@@H](c3ccccc3)O[C@@H]2CO/N=C(\C)CCN2CCc3nc(-c4ccccc4)c(-c4ccccc4)cc3C2)cc1	-5%	-2%[8.37 µM]	10µM*	/	4%	?
O=C(C1CC1)N1CCc2cc(Br)cc(S(=O)(=O)Nc3ccc(F)c(F)c3)c21	?	/	/	-37	?	/
CCN1C(=O)C(CC(=O)Nc2ccc(Br)cc2)N(CCCc2ccccc2)C1=S (stereo not given)	13µM*	?	?	?	?	?
COc1ccccc1C(NC(=O)C1CCN(CCOc2ccccc2)CC1)c1ccccn1 (stereo not given)	/	/	/	30	/	/
COc1ccc(-c2cn3cccnc3n2)cc1NC(=O)c1cccs1	-4%	1%	3%	20	7%	12µM*
O=C(NCCN1CCN(c2cccc(Cl)c2)CC1)Nc1ccccc1C(F)(F)F	1%[46.1 µM]	/	/	-5	-4%[46.1 µM]	/
N[C@@H]1CC[C@@]2(O)[C@H]3Cc4ccc(O)c5c4[C@@]2(CCN3CC2CC2)C1O5 (stereo not given in full)	/	-18%	/	-22	/	/
COC(=O)c1ccc2nc(-c3ccc(OC)c(OC)c3)c(CC3CCCCC3)n2c1	/	/	/	4	/	/
CCN(CC)S(=O)(=O)c1cccc(-c2nnc(SCCOc3ccccc3)o2)c1	10µM*	?	/	-68*	?	-45%
CC(=O)Nc1cccc(NC(=O)c2cc3c(=O)n4cccc(C)c4nc3n2C)c1	18%[46.1 µM]	/	/	?	/	/
CCOC(=O)[C@]12Cc3c(cc(OC)c(OC)c3OC)[C@H]1N(C1CCCCC1)C(=O)c1cc(OC)ccc12	/	/	/	-99*	/	/
CCN(c1ccccc1)S(=O)(=O)c1ccc(OC)c(NC(=O)CNCCc2ccccc2)c1	?	7.1µM*	12µM*	-33	?	?
c1cnc2c(OCc3nc4ccccc4[nH]3)cccc2c1	18%	-9%	53%	236	10%	8.3µM*
COc1cccc(CNC(=O)c2cc(S(=O)(=O)N3CCCCCC3)cn2C)c1	25%[46.1 µM]	/	/	9	/	/
CC1(C(=O)NCc2ccc3c(c2)OCO3)CCN1C(=O)Cc1ccc(Cl)cc1Cl (stereo not given)	/	/	/	-9	/	/
CCOc1ccc(-c2csc(NC(=O)CSC3=NC(=O)CN3C(C)=O)n2)c2ccccc12	?	-8%	?	-28	-27%	10µM*
COc1cccc(-c2nn(-c3ccc(C)cc3)cc2C(=O)N(C)CC(=O)Nc2cccc(F)c2)c1	?	?	5.2µM*	35	?	15µM*
CC(C)c1nc(N2CCN(C(=O)c3ccco3)CC2)c2c3c(sc2n1)CCCC3	?	22µM*	10µM*	-9	18µM*	15%
CC[C@]12c3[nH]c4cc(CCC(=O)N(C)C)ccc4c3CCN1C(=O)[C@@H](CC(=O)NCCc1ccccn1)C[C@@H]2C(=O)N1CCN(C(=O)c2ccco2)CC1	/	-18%[8.37 µM]	/	27	-3%	/
COc1ccc(S(=O)(=O)N2CCOCC2)cc1NC(=O)c1ccc(S(=O)(=O)N2CCCCC2)cc1	/	-3%	/	0	/	/
O=C(OCC(=O)N1CCC(Cc2ccccc2)CC1)c1cc(Cl)ccc1O	?	-4%	3%	-34	?	-30%
COc1ccccc1-c1cc(C(=O)N/N=C/c2ccc(C)s2)c2ccccc2n1	7.1µM*	?	/	-23	8.9µM*	1.5µM*
O=C(Nn1cnc2ccccc2c1=O)C1CCCCC1	3%	-3%	16%	-5	19%	?
Cc1cn2c(=O)c(S(=O)(=O)NCc3ccc(F)cc3)c(C)nc2s1	-15%[46.1 µM]	/	/	7	/	/
COCCNC(=O)/C(C#N)=C/c1ccc(O)c([N+](=O)[O-])c1	/	4%	4%	-40	/	-34%
